M1 PAM parental: counter-screen for M1 PAMs: effect in parental CHO-K1 cells; ATP EC20, Fluo-8 calcium fluorescence; 0% at ATP EC20, 100% at ATP max; activation, % at 3 µM; 360,000 compounds, 0.02% hits; AID 602247;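 active = activation above the run cutoff, the mean activation of all test compounds plus 3 SD, cut at about 40% in these data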;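 note: peak over basal fluorescence ratio in a 140 s read after ATP addition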
CHO-K1 Ca ag: counter-screen for M1 agonists: effect in parental CHO-K1 cells. 360,000 compounds, 0.48% hits. activation, % at 3 µM. Fluo-8 calcium fluorescence; scaled to maximal ATP response, vehicle zero. AID 602248; in the data active = activation above about 15%;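 note: untransfected CHO-K1 host cells lacking M1 receptor as counterscreen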
CHRM1 agonist: agonists of human M1 muscarinic receptor; AID 588814; P11229; CHO-K1 hM1, Fluo-8 calcium fluorescence, agonist mode; 0% DMSO, 100% acetylcholine EC100; activation, % at 3 µM; 360,000 compounds, 0.33% hits;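 active = activation above the run's mean compound activation plus 3 SD, cut at about 16% in these data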;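 note: peak over basal fluorescence ratio within a 140 s kinetic read after compound addition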
CHRM1 PAM: potentiates human M1 receptor response to acetylcholine; 360,000 compounds, 0.088% hits; P11229; activation, % at 3 µM; AID 588819; CHO-K1 hM1, Fluo-8 calcium fluorescence, ACh EC20; 0% = ACh EC20, 100% = maximal ACh; in the data active = activation above about 19%, passing the limit was not always enough
CHRM1 antagonist: blocks human M1 muscarinic receptor. CHO-K1 hM1, Fluo-8 calcium fluorescence, ACh EC80 antagonist. inhibition, % at 3 µM. 360,000 compounds, 1.3% hits. AID 588852;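 active = percent inhibition above its own plate's cutoff, namely the mean of that plate's compound wells plus 3 SD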;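 note: peak over basal fluorescence ratio during 140 s after agonist addition; 0% = ACh EC80 plus DMSO and 100% = DMSO alone without agonist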
CHO-K1 Ca antag: nonselective inhibitor or artifact in parental CHO-K1 cells. ATP-induced calcium, Fluo-8 fluorescence. inhibition, % at 3 µM. 360,000 compounds, 0.6% hits;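 active = inhibition above a per-plate cutoff, the plate's mean sample inhibition plus 3 SD, cut at about 24% in these data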;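 note: 0% = DMSO plus EC80 ATP and 100% = DMSO alone without ATP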
* hit, by the source's call. A selection: hits, their analogues and other compounds. The true share with any hit is near 2.3%.

SMILES	M1 PAM parental	CHO-K1 Ca ag	CHRM1 agonist	CHRM1 PAM	CHRM1 antagonist	CHO-K1 Ca antag
O=C(COC(=O)c1nn(-c2ccccc2C(F)(F)F)cc1O)c1ccc(OC(F)F)cc1	-5	3	-2	2	-2	-8
O=C(CNc1ccccc1OC(F)F)N1CCc2ccccc21	26	1	-13	-1	-6	-8
C/C(=N\NC(=O)Cc1ccc(Cl)c(Cl)c1)c1cccnc1	7	0	-3	2	-5	44*
Cc1cc(O)ccc1-c1cc(C(=O)NCc2ccc(F)cc2)[nH]n1	-3	8	25*	-3	3	-11
O=C1[C@H](Cc2ccccc2)NCC=CC[C@H](c2ccco2)N1Cc1ccccc1	5	4	-8	-17	28	-8
COc1ccc(C2CC(=O)Oc3cc(C)cc(C)c32)cc1 (configuration not stated)	27	1	-3	-1	-2	-15
Cc1ccc(CNc2ncnc3ccc(-c4ccc(CO)o4)cc23)o1	-2	1	-9	-10	1	-8
COc1cc(C2SCC(=O)N2CCCN(C)C)cc(OC)c1OC (configuration not stated)	1	0	0	-9	29*	3
COc1ccc(CN2CCCC(C(=O)c3cccc(C(F)(F)F)c3)C2)cc1O (configuration not stated)	13	0	-15	-36	31	-6
Cc1cc(C)c(NC(=O)COC(=O)/C=C/c2cccs2)c(C)c1	-8	-1	0	4	-1	8
O=C(c1ccccc1)c1c2c(cc3sc4ccccc4[n+]13)-c1cccc3cccc-2c13	8	24*	34*	-14	46*	24*
N#C/C(=N\Nc1ccc(Cl)cc1)C(N)=S	-22	11	7	-3	13	25*
C#CCN(C[C@H]1[C@H](OC(=O)NCCCCCC)[C@H](OC(=O)NCCCCCC)C[C@@H](C(=O)OC)[C@H]1C(=O)OC)S(=O)(=O)c1ccc(C)cc1	-8	0	-1	9	-13	6
CC1(C)CNC(=O)c2sc(N3CCOCC3)nc2C1	2	0	-10	-9	8	-1
Nc1cccc2c1C(=O)N(C(=O)c1cccc(S(=O)(=O)N3CCCCCC3)c1)C2=O	-6	0	-1	5	-22	28*
Cc1ccc(S(=O)(=O)NC(CC(C)C)C(=O)Oc2ccc3c4c(c(=O)oc3c2)CCC4)cc1 (configuration not stated)	-12	3	-4	-19	43*	25*
COc1ccc(C)cc1NC(=O)C(OC(=O)CNC(=O)c1cccc(F)c1)c1ccccc1 (configuration not stated)	-16	0	-7	11	-4	31*
CN(CC(=O)Nc1ccccc1Br)C(=O)CNC(=O)c1cccs1	-18	0	-2	-4	34*	9
CCOCCn1ccc2c(OCC(=O)Nc3cc(OC)ccc3OC)cccc2c1=O	-13	3	-4	-8	8	-11
O=C(CN1CCCCC1)Nc1ccccc1-c1ccccc1	0	-1	-12	-34	101*	-20
CC/C(=N\NC(=O)CSCc1ccc(Cl)cc1)c1ccc2c(c1)OCCO2	-7	0	-2	-6	10	28*
O=S(=O)(c1cnccc1N1CCN(CCO)CC1)N1CCCC1	-12	0	-8	6	-16	6
COc1ccc(C(=O)NC(=S)Nc2ccc(CN3CCOCC3)cc2)cc1Cl	2	13	1	-12	11	0
O=C(Nc1ccc(Cl)c(Cl)c1)Nc1ccon1	-20	11	4	-15	24*	20
CCC(=O)Nc1cccc(NC(=S)NC(=O)Cc2ccccc2)c1	-6	1	0	-11	20	5
CCOC(=O)C1=CCN(S(=O)(=O)c2ccc(Cl)cc2)C1c1ccc(C)cc1 (configuration not stated)	-8	0	-4	-1	0	24*
O=C(CCCCCN1C(=O)CCC1=O)Nc1ccc(Cl)c(C(F)(F)F)c1	11	17*	0	-13	11	-32

Bioassay records deposited in PubChem by The Scripps Research Institute Molecular Screening Center.
